A selection: hits, their analogues and other compounds. The true share with any hit is near 21%.
Pf growth 48h: inhibits P. falciparum growth in the first generation, 48 h. Potency, µM (doses to about 28.7 µM), without a hit: at the top dose activity change, negative = inhibition, hits mostly inhibitors. P. falciparum luciferase growth in erythrocytes, 48 h. hit rate 5.9% among 310,000; note: potency is the fitted concentration of half-maximal effect; % is set by controls: 0 for no effect and ±100 for the full control effect
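A one-generation exposure of luciferase-tagged malaria parasites in RPMI 1640/Albumax erythrocyte culture, 37 C and 5% CO2. Inhibition is inferred from decreased luminescence after adding detection reagent.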
AMA1 RON2 block: disrupts binding of P. falciparum AMA1 to RON2; AlphaScreen AMA1-biotinylated RON2 peptide binding; Potency, µM (doses to about 58.2 µM), without a hit: at the top dose activity change, negative = inhibition, most hits filed as inhibitors; hit rate 0.2% among 360,000;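 note: potency is the fitted concentration of half-maximal effect; 0% = vehicle wells and -100% = peptide control; nearly all actives have a fitted effect of over 45% in size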
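AMA1 (3D7) with his tag at 25 nM final met compounds first, then biotinylated RON2 peptide at 25 nM; detection used donor plus acceptor beads, 10 µg/mL apiece, read by AlphaScreen after 30 min at room temperature.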
Pf growth 96h: inhibits malaria parasite growth, 96 h | P. falciparum luciferase reporter growth, 96 h | Potency, µM (top dose mostly 28.7 µM), for the others: top-dose activity change, negative = inhibition, actives largely listed as inhibitors | hit rate 6.9% among 320,000 | AID 504834; note: potency is the fitted concentration of half-maximal effect; % is set by controls: 0 for no effect and ±100 for the full control effect
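Parasite growth measured via integrated firefly luciferase reporter in P. falciparum. Infected erythrocytes at 2% hematocrit, 0.05% parasitemia final were treated 96 hours at 37 C under 5% CO2, and luminescence was read.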
Shiga inhibitor: Shiga toxin inhibition. Vero cells, Shiga toxin protein synthesis inhibition reporter. inhibition, % at 38.7 µM. hit rate 9.2% among 290,000; in the data active = inhibition mostly above about 28%, no sharp cut-off; inactive = mostly below about 43%; note: 0% is about no effect
Cycloheximide cs: counter-screen for Shiga toxin inhibitors: cycloheximide protein synthesis inhibition; cell reporter, cycloheximide protein synthesis inhibition counterscreen; max response, %; hit rate 12% among 300,000; AID 2314; in the data active = max response mostly above about 13%, no sharp cut-off; inactive = mostly below about 14%; note: read at 38.3 µM for the half of the compounds with a filed dose; 0% is about no effect
HCV inh: blocks hepatitis C virus | Huh7.5.1 HCVcc-Cre infection, luciferase reporter, 44 h | Potency, µM (highest dose often 41.8 µM), without a hit: top-dose activity change, negative = inhibition, most hits filed as inhibitors | AID 651820 | hit rate 3.4% among 340,000; note: potency is the fitted concentration of half-maximal effect; % is set by controls: 0 for no effect and ±100 for the full control effect
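HCVcc-Cre virus at an moi near 0.5 was added right after compound to cells cultured 4 h from seeding (1,000 cells/well). Luciferase activity was determined 44 h later, 15 min after substrate addition at RT.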
Numbers without * were called inactive; ? = inconclusive; / = not tested or not shown; ! = not active in a repeat; [ ] = dose if it differs, or a comment. Unless noted, calls come from the whole dose curve; as a rule, active = well fitted curve in the direction sought with a large enough effect; inconclusive = small, poorly fitted or top-dose-only effect, or another doubt; inactive = no such curve, though single readings can be large; an effect the other way counts as inactive or inconclusive.

SMILES	Pf growth 48h	AMA1 RON2 block	Pf growth 96h	Shiga inhibitor	Cycloheximide cs	HCV inh
Cc1cc(C(=O)COC(=O)c2ccc(Br)o2)c(C)n1C	-15.3%	-22.1%	23.2%	58.1*	40.4*	16.2%
COc1nc(NCCc2ccc(OC)c(OC)c2)nc(OC)n1	-8.7%	-0.7%	/	-7.0	1.0	-17.6%
CCN(CC(=O)Nc1ccc(NC(C)=O)cc1)C(=O)C1CC1	/	1.3%	/	/	/	/
Nc1ncnc2c(C3OC(CO)C(O)C3O)c[nH]c12 (stereo unspecified)	/	15.9%	/	/	/	?
CC(C)CCSc1nc2[nH]ncc2c(=O)[nH]1	?	-2.3%	12.8%	6.8	-11.0	21.0%
C=CCn1c(=O)/c(=C/c2ccc(Cl)cc2)s/c1=C(\C#N)c1nnc2n1CCCCC2	/	-1.1%	/	/	/	?
O=[N+]([O-])c1ccc(Cl)c(/C=N/n2c(COc3ccccc3)n[nH]c2=S)c1	-14.5%	61.7%	?	-11.2	-5.7	-12.5%
CCOc1ccc(N(CC(=O)NCCSCc2ccco2)S(=O)(=O)c2ccc(C)cc2)cc1	?	-1.9%	8.28µM*	12.0	12.1	-11.5%
C=CCCN(C(CC(C)C)C(=O)OC)S(=O)(=O)c1ccccc1Br (stereo unspecified)	?	24.5%	11.7µM*	-3.1	5.9	27.4%[8.37 µM]
O=C(NCC1(c2ccccc2)CCCC1)C1(c2ccccc2)CCCC1	?	28.3%	2.62µM*	1.6	-2.1	?
Cn1c(N)c(C(=O)COC(=O)c2ccccc2C(=O)c2ccc(Cl)c([N+](=O)[O-])c2)c(=O)n(C)c1=O	/	-2.5%	/	/	/	11.2µM*
COc1ccc(C(=O)OCCc2ccc(O)cc2)cc1	280.8%	23.0%	360.3%	50.3*	37.9*	-1.2%[8.37 µM]
O=C(COc1ccc(S(=O)(=O)N2CCOCC2)cc1)Nc1ccccc1Cl	?	4.6%	4.2%	-1.2	-6.1	-28.7%
COc1cccc(-c2ccc(NC(=O)C3CCCN(Cc4cnn(C)c4)C3)cc2)c1 (stereo unspecified)	?	-11.8%	?	15.9	16.2	12.6µM*
Cc1ccc2nc(-c3ccccn3)c(Nc3ccccc3C)n2c1	?	-71.5%	5.7%	-7.6	-1.2	5.01µM*
COc1ccc2cc(C(c3nnnn3C3CCCC3)N3CCOCC3)c3nnnn3c2c1 (stereo unspecified)	-31.8%	5.7%	-1.5%	-10.7	-4.1	-5.3%
Clc1ccccc1/C=C/c1nc(-c2cccnc2)no1	58.2%	-9.5%	136.7%	97.9*	40.6*	-9.0%
O=C(Nc1cccc(OC(F)(F)F)c1)c1ccc(-c2cccnc2)c2ccoc12	/	45.0%	/	/	/	/
O=C(N/N=C/c1ccc[nH]1)c1cccnc1	62.9%	107.1%	173.3%	-4.9	-1.4	4.3%
CC(=O)SCC(=O)N=c1sc2cc(F)ccc2n1C	-4.6%	4.8%	33.4%	1.6	-2.4	3.0%
C=C(C)[C@H]1CN[C@H](C(=O)O)[C@H]1CC(=O)O	-7.6%	10.4%	-12.7%	47.0*!	-5.2	5.9%
CCn1c(-c2ccc(N)cc2)nc2ccccc21	/	-9.6%	39.7%	31.4	7.4	10.3%
CCCS(=O)(=O)c1c(S(=O)(=O)CCC)c2cnccn2c1C(=O)c1ccc(OC)cc1	10.4µM*	0.0%	?	7.6	1.3	18.6%
CC(C)(C)c1nc2ccccc2c2nnc(SCC(=O)Nc3nccs3)n12	13.6%	-3.5%	35.6%	3.6	-2.8	?
COc1c(C)cccc1C(=O)Nc1ccc(CN2CCOCC2)cc1	134.1%	-10.0%	/	44.5*	47.1*	-0.8%
O=C(OCc1nnc(-c2ccccc2)o1)c1cc(Cl)ccc1[N+](=O)[O-]	0.0%	2.3%	38.5%	56.9	31.2*	5.1%
Cc1ccc(C)c(NC(=O)c2cnn(-c3ccccc3)c2C)c1	22.7%	-6.1%	?	/	39.8*	0.2%
COC(=O)C(C)n1cnc2c(nnn2-c2ccc(C)cc2)c1=O (stereo unspecified)	4.1%	33.6%	36.7%	19.1*	13.4*	0.3%
CCCN(CC(=O)Nc1cc(Cl)ccc1Cl)C(=O)c1ccccc1SCC(=O)N1CCCC1	?	26.8%	-27.6%	/	/	11.5%
C/C(=N/Nc1ccnc2cc(Cl)ccc12)c1ccc(N)cc1	0.828µM*	?	0.465µM*	/	/	?

Compound activity as filed in PubChem.
